Bioassay records: PubChem, The Scripps Research Institute Molecular Screening Center
MITF inh – MITF inhibitors, primary screen, biochemical, AlphaScreen, human; Microphthalmia-associated transcription factor (Homo sapiens), O75030; AlphaScreen MITF homodimerization, bead proximity signal; inhibition, % at 2.6 µM; 650,000 tested, 0.91% active; AID 1259374, 2018; in the data active = inhibition above about 50%;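 also: 0% = vehicle wells with protein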
Target sequence (O75030 whole entry, looked up): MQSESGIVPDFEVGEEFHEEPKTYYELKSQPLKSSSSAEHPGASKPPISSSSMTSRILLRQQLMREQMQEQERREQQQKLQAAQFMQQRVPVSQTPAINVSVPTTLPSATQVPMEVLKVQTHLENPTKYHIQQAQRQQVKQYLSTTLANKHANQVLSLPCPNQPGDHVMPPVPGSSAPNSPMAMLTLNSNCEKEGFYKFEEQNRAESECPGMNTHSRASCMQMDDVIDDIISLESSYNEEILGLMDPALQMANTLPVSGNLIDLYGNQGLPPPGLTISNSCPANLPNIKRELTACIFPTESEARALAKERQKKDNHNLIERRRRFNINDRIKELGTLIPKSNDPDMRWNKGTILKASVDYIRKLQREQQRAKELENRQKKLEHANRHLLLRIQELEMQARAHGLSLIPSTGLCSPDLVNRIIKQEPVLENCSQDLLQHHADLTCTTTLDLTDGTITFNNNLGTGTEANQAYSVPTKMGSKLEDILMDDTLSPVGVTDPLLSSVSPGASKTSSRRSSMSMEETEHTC
TEAD-YAP block – TEAD-YAP interaction inhibition, primary screen, TEAD-YAP interaction inhibitor project, luminescence, HEK-TIYL cells. AID 1259422, 2018. TEAD-Gal4/YAP UAS-luciferase luminescence. 640,000 tested, 1.4% active. inhibition, % at 9.12 µM; in the data active = inhibition above about 32%;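 also: 0% = median of test compound wells and 100% = reference inhibitor wells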
FBW7 act – FBW7 E3 ligase activators, primary screen, biochemical, AlphaScreen, human. F-box/WD repeat-containing protein 7 (Homo sapiens), Q969H0. AlphaScreen FBW7–phospho-cyclin E peptide binding, activator screen. normalized activity (activation), % at 26.1 µM. 650,000 tested, 0.13% active. AID 1259310, 2017; in the data active = normalized activity above about 1.9%;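 also: purified mutant Fbw7 with reduced substrate affinity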
GPR151 ag – activators of human GPR151, primary screen, cell-based, PathHunter beta-arrestin, luminescence | G-protein coupled receptor 151 (Homo sapiens), Q8TDV0 | PathHunter beta-arrestin GPR151 cells | activation, % at 11.2 µM | 650,000 tested, 1% active | AID 1508602, 2020; in the data active = activation above about 4.9%;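 also: 0% = median of compound wells and 100% = cells with positive control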
MITF inh conf – MITF inhibitors, retest of hits, confirmation, biochemical, AlphaScreen, triplicate; inhibition, % at 2.6 µM; AID 1259372, 2018; 4,700 tested, 16% active; AlphaScreen MITF homodimerization, biotin/His-MITF beads; shares compounds with MITF inh;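 active = inhibition above a cutoff derived from the DMSO control wells, cut at about 28% in these data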;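 also: 0% = MITF dimer wells with DMSO only; inhibitors lower the bead chemiluminescence by keeping MITF from dimerizing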
AS interf DR – AlphaScreen optical interference compounds, dose response, counter-screen, biochemical, HTS | shares compounds with MITF inh | AlphaScreen optical interference counterscreen, cell-free | IC50, µM | 480 tested, 6% active | AID 1259373, 2018; call rule not given here
AlphaScreen intf2 – AlphaScreen optical interference compounds, counter-screen for MITF inhibitor project, biochemical, triplicate; shares compounds with MITF inh; LysRS AlphaScreen counterscreen, signal interference; inhibition, % at 2.6 µM; 4,700 tested, 7.6% active; AID 1259376, 2018;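 active = inhibition above a cutoff derived from the DMSO control wells, cut at about 30% in these data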
The depositor's hits bear a star; . = no result shown. Hits are enriched below; roughly 3.5% of the tested compounds scored in any of these assays.

SMILES | MITF inh | TEAD-YAP block | FBW7 act | GPR151 ag | MITF inh conf | AlphaScreen intf2 | others
CC(NS(=O)(=O)c1ccc(S(=O)(=O)NCc2ccccc2)cc1)c1cccs1 (centres undefined) | 22 | 2 | 0 | 0 | . | .
CC(NC(=O)CCSCc1ccccc1F)c1ccccc1 (centres undefined) | 59* | -27 | 0 | -2 | 2 | -3
Cc1ccccc1NC(=O)c1nc[nH]c1C(=O)Nc1ccccn1 | 41 | 23 | -1 | 2 | . | .
COc1ccc(N2CCN(CC(O)COC(C)(C)C)CC2)cc1 (centres undefined) | 46 | -6 | 0 | 0 | . | .
CC(C)N(CCNc1nc(NC2CCC(O)CC2)nc2c1ncn2Cc1ccc(C(F)(F)F)cc1)C(C)C (centres undefined) | -10 | 6 | 0 | -1 | . | .
CCOC(=O)c1[nH]c(C)c(CNc2ccccc2)c1C | 60* | 2 | 0 | -1 | 27 | 12
COc1ccc(OC)c(CN2CCN(Cc3ccc(F)cc3)CC2)c1 | 83* | 2 | 0 | 0 | 37* | 16 | AS interf DR=>6.1
Cc1ccc2nc3c(cc(C#N)c(=O)n3-c3ccc(Br)cc3)c(=O)n2c1 | 4 | -2 | 1 | -1 | . | .
COc1ccc(-c2noc(COc3ccc(Cl)c(C)c3)n2)cc1OC | 3 | -7 | 0 | 0 | . | .
COc1ccc(CN2CCN(Cc3ccc(C(F)(F)F)cc3)CC2)c(OC)c1OC | 78* | 1 | 0 | -1 | 10 | 14
Fc1ccc(CN2CCN(CC3CC4C=CC3C4)CC2)cc1 (centres undefined) | 79* | 7 | 0 | 0 | 7 | 20
CC1=C(C(=O)OCCc2ccccc2)C(c2ccccc2F)CC(=O)N1 (centres undefined) | 2 | 3 | 0 | 1 | . | .
O=C(CNCc1ccccn1)Nc1ccc([N+](=O)[O-])cc1C(=O)Nc1ccccc1F | 75* | -8 | -2 | -2 | 18 | 24
O=C1c2ccc([N+](=O)[O-])cc2C(=O)N1c1ccc(O)cc1 | -5 | 7 | 0 | 2 | . | .
O=C(c1ccccc1)N1CCN(C(=O)c2cc3c(s2)CCCCC3)CC1 | 8 | 2 | 0 | -1 | . | .
CC(=O)Nc1ccc(CNC2CCN(Cc3ccccc3)CC2)cc1 | 79* | 11 | 0 | -1 | 2 | 3
O=C(CCCn1c(SCC(=O)N2CCN(c3ccccc3)CC2)nc2ccccc2c1=O)NCc1ccco1 | -10 | 24 | 0 | 2 | . | .
O=C(NCCCN1CCOCC1)c1ccc([N+](=O)[O-])cc1 | -5 | 6 | 0 | -1 | . | .
Cc1cccc(C(C)(C)C)c1OCCCN1CCN(C)CC1 | 68* | 2 | 0 | 1 | -11 | -7
COc1cc(CN2CCN(Cc3ccccc3Cl)CC2)cc(OC)c1 | 69* | 2 | 0 | 1 | 5 | -2
CC(=O)N1c2ccc(S(=O)(=O)NC(C(=O)NC3CCCCC3)C(C)C)cc2CC1C (centres undefined) | 19 | 4 | 0 | -1 | . | .
COc1cccc(/C=C2/C(=O)N(c3ccc(Cl)c(Cl)c3)N=C2C)c1 | -13 | 0 | -1 | 0 | . | .
O=C(Nc1ccc(F)cc1)c1ccc(Cl)cc1Cl | 12 | -22 | 1 | -3 | . | .
COc1cc(OC)c(OC)cc1CN1CCC(N2CC(C)OC(C)C2)CC1 (centres undefined) | 89* | 9 | 0 | 0 | -8 | -6
CCn1c2ccccc2c2cc(CN3CCN(Cc4ccccc4F)CC3)ccc21 | 82* | 8 | 0 | -1 | 17 | 19
SMILES | MITF inh | TEAD-YAP block | FBW7 act | GPR151 ag | MITF inh conf | AlphaScreen intf2 | others
C=CCNC(=O)/C(C#N)=C/C=C/c1ccccc1 | -4 | -7 | 0 | -1 | . | .
Fc1cccc(CN2CCN(Cc3ccccn3)CC2)c1 | 71* | -6 | 0 | 0 | 11 | 25
CCOC(c1ccccc1)c1ccc2c(c1)CN(C(=O)Cc1c(C)noc1C)CCO2 (centres undefined) | 75* | -4 | 0 | -1 | -5 | -4
COc1ccc(C(CNCC(O)COCC2=CCC3CC2C3(C)C)N(C)C)cc1 (centres undefined) | 73* | 4 | 0 | -3 | 26 | 31*
CCCc1cc2c(=O)c(-c3ccc4c(c3)OCO4)c(CC)oc2cc1O | -8 | 10 | 0 | 2 | . | .
COc1ccc(-n2c(/C=C/c3ccc([N+](=O)[O-])cc3)nc3ccccc3c2=O)cc1Cl | -6 | 7 | 0 | -1 | . | .
CCC(C)(C)NC(=O)Cc1c[nH]c2ccccc12 | 18 | 2 | 0 | 1 | . | .
COc1ccc(OC)c(CCNC(=O)c2noc3c2COc2ccccc2-3)c1 | -4 | -2 | 0 | -1 | . | .
O=S(=O)(NCC(c1cccs1)S(=O)(=O)c1ccc(Cl)cc1)c1cccs1 (centres undefined) | 73* | 6 | 1 | 0 | 18 | 3
COc1ccccc1N1CCN(C2CCN(C3CCCCC3)CC2)CC1 | 69* | -2 | 0 | -1 | -8 | -2
Nc1cccc2c1C(=O)N(c1ccccc1)C2=O | 52* | -6 | 0 | 0 | 0 | 10
COC(=O)CCNCC(c1ccco1)N1CCCCC1 (centres undefined) | 54* | 1 | 0 | 0 | -2 | 1
C=CCn1c(SCc2ccncc2)nc2ccccc2c1=O | 4 | -9 | 0 | -2 | . | .
COc1ccc(-c2c(C)nn3c(N4CCCC(O)C4)c4c(nc23)CCC4)cc1 (centres undefined) | -4 | -17 | 0 | 1 | . | .
O=C(CNC1CCCCC1)Nc1c2c(nc3c1CCC3)CCCC2 | 74* | 3 | 0 | 0 | -12 | -3
CC(=O)c1c(C)[nH]c(-c2csc(NC3CCCCC3)n2)c1C | -9 | -4 | 1 | -1 | . | .
COc1ccc(CN2CCN(C3CCCC3)CC2)cc1Br | 23 | 2 | 0 | -1 | . | .
COc1ccccc1NC(=O)CC(NCc1ccccn1)C(=O)O (centres undefined) | 100* | -6 | 0 | 1 | 106* | 100*
CCN(CC)C(=O)CCc1nnc(-c2ccccc2)o1 | 10 | -15 | 0 | -1 | . | .
CN(C)c1cccc(Nc2cc(NCCO)ncn2)c1 | 4 | 2 | 0 | 4 | . | .
CC1CC(C)CN(C(=O)C(C)N(C)CC(=O)Nc2ccc(Cl)cc2)C1 (centres undefined) | 51* | 7 | 0 | 0 | 8 | 10
CN(C)CCCNCC(=O)NN(c1ccccc1)c1ccccc1 | 64* | 2 | 0 | 1 | -7 | -2
